# Only some compounds are listed: those with a hit (about 4.3% of all), similar ones and a draw of the others.
# HSF1 activator: increases HSF-1 driven luciferase reporter signal. NIH3T3-HGL HSF-1 luciferase reporter, MG132, 8 h; 100% = twice DMSO control signal. activation, % at 9 µM. 1.7% of 300,000 active;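 active = mean replicate activation of at least 50% with a set share of replicates each reaching 50%; inconclusive = only one of those two conditions met; inactive = mean below 50% and too few replicates reaching it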;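 note: 0% = median of the neutral control wells and 100% = twice that signal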
# esBAF inh: SWI/SNF esBAF complex inhibition. mouse ES cells, Bmi1-luciferase knock-in reporter, 24 h; 100% = twice the neutral-well signal. reporter increase, % at 12.5 µM. 2% of 350,000 active. AID 602393; in the data active = activation above about 40%; inconclusive = no clear call, values can overlap the other calls;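 note: 0% = median of the plate's neutral control wells and 100% = double that signal; a rise in the Bmi1 reporter signal indicates esBAF inhibition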
# Wnt bcat act: activates Wnt/beta-catenin signaling in a reporter cell assay; activation, % at 9.35 µM; activator, plate reader; 1.2% of 300,000 active; AID 743398; in the data active = activation above about 30%, passing the limit was not always enough; inconclusive = no clear call, values can overlap the other calls;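 note: 0% = neutral control wells and 100% = positive control wells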
# HSF1 inhib: HSF1 inhibition; 0.77% of 300,000 active; NIH3T3-HGL HSE-luciferase, MG132-induced, luminescence 8 h; hits give low values; activity change, negative = inhibition, % at 7.5 µM (by protocol);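 active = more than half of replicate wells show activity change below -50%, luminescence cut by over half; inconclusive = some wells, but at most half, below -50%; inactive = no replicate well below -50%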;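 note: luciferase reports HSF-1 transcriptional activity via heat shock element; 0% = median of DMSO wells and -100% = zero luminescence signal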
# MITF TRPM1 HTS: increases MITF-driven TRPM1 promoter luciferase signal. activation, % at 12.5 µM. AID 588334. 0.75% of 300,000 active. SK-MEL-5 TRPM1-promoter luciferase, 24 h; % of positive control, neutral wells = 0;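 active = mean activation of at least 80% with every replicate also reaching 80%; inconclusive = mean reaches 80% but some replicate falls short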;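 note: 0% = neutral control wells and 100% = parthenolide positive control wells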
# SMARCA2 act: SMARCA2 function activation, primary screen | MG213 cells, MMTV-luciferase reporter, dexamethasone, overnight | activation, % at 9.1 µM | 1% of 370,000 active | AID 652017; in the data active = activation above about 7.8%;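 note: 0% = vehicle wells and 100% = reference activator wells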
# Starred values were filed as active, the others as inactive; ? = inconclusive; / = no result shown.
SMILES,HSF1 activator,esBAF inh,Wnt bcat act,HSF1 inhib,MITF TRPM1 HTS,SMARCA2 act
Cc1cc(CNC(=O)c2cccc(OC3CCN(S(=O)(=O)N(C)C)CC3)c2)on1,26,71*,2,13,36,0
c1cc(-c2cc3nc(NC4CCCCC4)ccn3n2)ccc1OCCN1CCOCC1,/,50*,-2,/,/,-2
O=C(Nc1cccc([N+](=O)[O-])c1)Nc1cccc([N+](=O)[O-])c1,9,/,3,2,11,-1
Cc1nnc(SCC(=O)N2c3ccccc3CC2C)s1 (stereo not given),14,1,-1,8,6,3
COc1cccc(N=Nc2ccc(O)c3ncccc23)c1,90*,-20,-5,53,-52,3
Cc1ccccc1OCC(=O)Nc1ccc([N+](=O)[O-])cc1,-77,-2,0,-70*,27,-1
O=C(Cc1ccc(Br)cc1)c1ccc(O)cc1O,24,60*,?,13,39,4
CCc1ccc2nc3nc(C)cc(C)c3c(N)c2c1,/,0,0,/,18,6
CCCc1noc(-c2ccc(-c3ccccc3)cc2)n1,47,33,39*,18,/,4
Cc1ccc(S(=O)(=O)Nc2ccc3c(c2)C(=O)N([C@H](C)CO)C[C@@H](C)[C@@H](CN(C)C(=O)Nc2c(C)noc2C)O3)cc1,/,-1,/,/,/,/
CCOC(=O)C1(Cc2ccccc2)CCCN(C(=O)c2cnn(CC)c2)C1 (stereo not given),27,65*,24,25,91*,4
CCCN1[C@H](C(=O)N(C)C)[C@@H](CO)[C@@H]2Cn3c(ccc(-c4ccc(OC)cc4)c3=O)[C@@H]21,/,4,/,/,/,/
CC(=O)Nc1ccc2c(c1)C(=O)N(C)[C@@H]1CC[C@H](CC(=O)NCc3ccc4c(c3)OCO4)O[C@@H]1CO2,/,-7,/,/,/,/
C[C@H](CO)N1C[C@H](C)[C@H](CN(C)C(=O)Nc2ccc(C(F)(F)F)cc2)Oc2ccc(NS(=O)(=O)c3ccc(F)cc3)cc2C1=O,/,3,/,/,/,/
Cc1ccc2nc(N(CCCN(C)C)C(=O)c3ccc4ncsc4c3)sc2c1,-37,52*,-22,-35,10,3
CCCNC(=O)C[C@H]1CC[C@H]2[C@H](COc3ccc(NC(=O)c4cc(C)on4)cc3C(=O)N2C)O1,/,-1,/,/,/,/
Cc1c(C(=O)N2CCc3ccccc32)oc2c1C(=O)CC(C)(C)C2,/,53*,-2,/,?,5
Clc1ccc(-c2csc(N3CCN(c4ccccc4)CC3)n2)cc1,9,-1,/,-4,8,-2
Nc1ccc2oc(-c3ccccc3Cl)cc(=O)c2c1O,17,60*,21,15,29,6
COc1ccc(NC(=O)C(=S)NC2CCCCC2)cc1,18,36,39*,37,69,1
COc1cc(/C=N/N(C)c2ccccc2)cc(Cl)c1O,-6,50*,9,-9,24,2
Cc1ccc(S(=O)(=O)Nc2ccc3c(c2)C(=O)N([C@@H](C)CO)C[C@@H](C)[C@@H](CN(C)S(=O)(=O)c2ccccc2)OCCCC[C@@H](C)O3)cc1,/,0,/,/,/,/
COc1cc(CCCN2CCNC[C@@H]2Cc2ccc(O)cc2)cc(OC)c1OC,-66,-1,-1,-55*,-3,0
O=C(Nc1ccc(Cl)c(Cl)c1)C1=Cc2ccccc2OC1,12,57*,3,21,75,3
COc1ccc(CCNc2oc(-c3ccccc3OC)nc2C#N)cc1,95*,9,/,55,-1,0
SMILES,HSF1 activator,esBAF inh,Wnt bcat act,HSF1 inhib,MITF TRPM1 HTS,SMARCA2 act
CO[C@H]1CN(C)C(=O)c2cc(NC(=O)c3ccc4c(c3)OCO4)ccc2OC[C@@H](C)NC[C@H]1C,/,1,/,/,/,/
O=C(COc1ccc(S(=O)(=O)N2CCCCC2)cc1Cl)N1CCCC1,-12,2,-2,-3,1,-1
CC(C)NC(=O)Nc1ccc2c(c1)C(=O)N([C@H](C)CO)C[C@@H](C)[C@@H](CN(C)S(=O)(=O)c1ccc(Cl)cc1)O2,/,-3,/,/,/,/
Nc1ccc(Oc2ncccn2)c(Cl)c1,-9,-3,1,-6,-9,-1
CCCCc1n[nH]c2c1/C(=N/OCC)CC(C)(C)C2,-77,/,-3,-74*,/,-1
CC(=O)Nc1nc2c(C)c(Cl)ccc2s1,-9,4,0,5,-19,-4
Cc1cccn2c(=O)c3cc(C(=O)NCCc4ccccc4)c(=N)n(Cc4ccco4)c3nc12,27,-3,-1,23,10,-3
O=C(C#Cc1ccccc1)Nc1ccccc1F,106*,22,14,58,2,3
CCCn1cnc2c(SCc3ccccc3)nc(N)nc21,/,/,12,/,18,3
COc1ccc(S(=O)(=O)N/N=C/c2ccc(OCCN3CCOCC3)c(OC)c2)cc1,-18,/,-3,-10,20,1
COc1ccc(NC(=O)Nc2cccc3c2O[C@@H](CN(C)Cc2ccc(C(F)(F)F)cc2)[C@@H](C)CN([C@@H](C)CO)C3=O)cc1,/,0,/,/,/,/
Cc1cccc(C)c1-n1nnnc1-c1nc2ccccc2[nH]c1=O,/,/,-3,/,/,1
CN1CCc2c(sc3nc(SCC(=O)NCc4ccco4)n(-c4ccccc4)c(=O)c23)C1,-2,70*,16,-1,50,2
Cc1ccc(NC(=O)COc2ccccc2[N+](=O)[O-])nc1,41,-15,54*,14,0,7
CC(CCc1ccccc1)NCC(O)c1ccc(O)c(C(N)=O)c1 (stereo not given),-11,1,0,-7,-3,2
COC(=O)[C@@H]1C[C@]2(OC(=O)c3ccccc3)C=CC(=O)C[C@@H]2N1C(=O)OCc1ccccc1,73*,6,-17,80,-62,-1
COc1ccccc1/C=N/n1c(N)c(S(=O)(=O)c2cccs2)c2nc3ccccc3nc21,12,41*,/,13,/,-2
N#CCn1nnc(-c2ccc3c(c2)OCO3)n1,-1,8,6,-7,/,-2
Cc1ccc2nc(-c3ccc(NC(=O)CN4C(=O)c5ccccc5C4=O)cc3)sc2c1,-4,/,?,-18,70,16*
COc1ccc(S(=O)(=O)Nc2cccc3c2O[C@H](CN(C)S(C)(=O)=O)[C@H](C)CN([C@@H](C)CO)C3=O)cc1,/,-3,/,/,/,/
CCC(=O)Nc1ccc2c(c1)C(=O)N(C)[C@@H]1CC[C@@H](CC(=O)NCC3CCCCC3)O[C@H]1CO2,/,3,/,/,/,/
COc1ccc(/C=C/c2c(-c3ccc(OC)cc3)oc3ccccc23)cc1,19,-3,10,-4,1,3
Oc1sc(C=Nc2ccccc2)c2ccccc12,23,77*,58*,16,40,4
O=C(Nc1ccccc1NC(=O)NC1CCCCC1)NC1CCCCC1,-7,15,2,3,-31,4

# Compound activity from PubChem.
